Among the data in PubChem BioAssay (EPA / NIEHS) are outcome and AC50 values, retold here.

By AC50 is commonly meant the concentration at which the activity in the assay is half-maximal.

Inconclusive results are not listed. Calls of active or inactive are those of the source. How the source made its calls: active means hit-call score of the fitted dose curve at least 0.9, where 1 is the maximum; inconclusive means response in the unintended direction; inactive means score below 0.9.

Read-out in the assay: HMG-CoA synthase (HMGCS2), HMGCS2 (gene 3158)
Description: CLD_HMGCS2_24hr: CellzDirect (CLD) Gene Expression Assay for HMG-CoA synthase (HMGCS2) at 24 hours (AID 2283691). As for the experimental part:
CLD_24hr is a cell-based, multiplexed-readout assay that uses hepatocyte, a human liver primary cell, with measurements taken at 24 hours after chemical dosing in a 96-well plate.CLD_HMGCS2_24hr is one of 16 assay component(s) measured or calculated from the CLD_24hr assay. It is designed to make measurements of mRNA induction, a form of inducible reporter, as detected with chemiluminescence signals by Quantitative Nuclease Protection Assay (qNPA) technology.Data from the assay component CLD_HMGCS2_24hr was analyzed at the endpoint, CLD_HMGCS2_24hr, in the positive analysis fitting direction relative to DMSO as the negative control and baseline of activity. Using a type of inducible reporter, gain-of-signal activity can be used to understand changes in the reporter gene as they relate to the gene HMGCS2. Furthermore, this assay endpoint can be referred to as a primary readout. To generalize the intended target to other relatable targets, this assay endpoint is annotated to the lyase intended target family, where subfamily is HMG-CoA synthase.
Human hepatocyte cultures were treated daily for two consecutive days with fresh dosing solutions containing appropriate concentrations of the 320 ToxCast chemicals (chemical identities were blinded to CellzDirect and other ToxCast collaborators), vehicle control (0.2% DMSO), and positive control inducers as summarized in Table 1. Due to the large number of treatment groups and chemicals examined, the ToxCast chemicals were divided into two groups (spanning two independent cultures of hepatocytes from separate donor preparations (Hu778: ToxCast plates 1 and 2; Hu776: ToxCast plates 3 and 4). Each preparation of human hepatocyte cultures was treated with respective vehicle control, medium only control, set of six positive controls/reference chemicals for the five hepatic receptor pathways, and a subset of eight of the ToxCast chemicals (indoxacarb, pyrithiobac-sodium, norflurazon, cyhalofop-butyl, methomyl, thiram, acetochlor, and propiconazole). These replicate data, coupled with internal replicates designed within the blinded ToxCast chemical library, provided additional data to evaluate interindividual differences between hepatocyte preparations and their potential impact on chemical profiles.Cell morphology and integrity were evaluated using phase-contrast microscopy as an indicator of hepatocyte cell health (Tyson & Green, 1987). Cultures for each treatment group (i.e., media, vehicle [0.2% DMSO], positive control inducers [multiple concentrations], and the ToxCast chemicals [multiple concentrations]) were observed and cell morphology was assessed relative to vehicle control cultures at each harvest time point (0, 6, 24, or 48 h). […] Images were evaluated at the conclusion of the study to assess changes in cell integrity and account for the effects of chemical exposure on uncharacteristic changes in concentration-dependent gene expression profiles. The results from these determinations of apparent cytotoxicity were annotated (yes/no) alongside the corresponding qNPA data for reference.At the conclusion of each treatment period, hepatocyte cultures (96-well) were washed with 1 volume of HBSS, lysed by addition of 25 ul ArrayPlate lysis buffer (HTG, Tucson, AZ), and 70 ul/well of Denaturation Oil, denatured by incubation at 95C for 10 min, and frozen at approximately -70C until analysis by nuclease protection assay (qNPA) (Roberts et al., 2007). For qNPA analysis, cell lysates were thawed at 50C for approximately 30 min, qNPA probes were added, and samples were incubated at 95C for 10 min to begin the detection process by denaturing the target RNA, dissociating the duplexes and secondary structure hybridization. At the conclusion of the hybridization period, S1 nuclease reagent was added to each sample to digest all nonprotected nucleotides at 50C for 60-90 min. […]
For the compound `COc1c(Cl)ccc(Cl)c1C(=O)O`, the compound was called inactive.

Turning to `COC(=O)c1ccc(CNS(C)(=O)=O)cc1S(=O)(=O)NC(=O)Nc1nc(OC)cc(OC)n1`, the result was inactive.

Consider `COC(=O)c1ccccc1C(=O)O`, for which the compound was called inactive.

On to `CCOC(=O)C(C)Oc1ccc(Oc2nc3ccc(Cl)cc3o2)cc1` (centres undefined), for which the call was inactive.

On to `CCCCOC(=O)[C@@H](C)Oc1ccc(Oc2ccc(C(F)(F)F)cn2)cc1`, for which the compound was classed as inactive.

On to `CCCCOC(=O)C(C)Oc1ccc(Oc2ccc(C(F)(F)F)cn2)cc1` (centres undefined), for which the result was inactive.

For the compound `OB(O)O`, the call was inactive.

For `CCCOC(=O)c1ccc(C(=O)OCCC)nc1`, the compound was called inactive.

With `CC(C)(c1ccc(O)cc1)c1ccc(O)cc1`, the compound was classed as inactive.

Regarding `COC(=O)c1c(Cl)nn(C)c1S(=O)(=O)NC(=O)Nc1nc(OC)cc(OC)n1`, the compound was classed as inactive.

Consider `CCOC(=O)COc1cc(-n2ncc(C(F)(F)F)c(C)c2=O)c(F)cc1Cl`, for which the outcome was inactive.

Consider `N#CSCSc1nc2ccccc2s1`, for which the outcome was inactive.

For `Oc1ccc(C(c2ccc(O)cc2)C(Cl)(Cl)Cl)cc1`, the call was inactive.

For the compound `CCOC(=O)C(C)Oc1ccc(Oc2cnc3cc(Cl)ccc3n2)cc1` (centres undefined), the result was inactive.

As to `c1ccc(Nc2ccccc2)cc1`, the outcome was inactive.

For `CSC(=O)c1cccc2nnsc12`, the AC50 is 7.33 µM (active).

As to `CCOC(=O)NCCOc1ccc(Oc2ccccc2)cc1`, the compound was called inactive.

On to `COC(=O)c1ccccc1S(=O)(=O)NC(=O)Nc1nc(OC(F)F)cc(OC(F)F)n1`, for which the result was inactive.

For the compound `C#CCOC(=O)[C@@H](C)Oc1ccc(Oc2ncc(Cl)cc2F)cc1`, the compound was called inactive.

For the compound `CCCCC(CC)COC(=O)c1ccccc1C(=O)O` (centres undefined), the compound was called inactive.

Turning to `CCCOC(=O)NCCCN(C)C`, the compound was called inactive.

On to `CCSC(=O)N(CC(C)C)CC(C)C`, for which the compound was classed as inactive.

For the compound `O=C(O)C1(C(=O)Nc2ccc(Cl)cc2Cl)CC1`, the AC50 was 34.9 µM (active).

Regarding `CCC(C)OC(=O)N1CCCCC1CCO` (centres undefined), the outcome was inactive.
